PLC-beta3 inh: blocks human PLC-beta3 enzyme activity; Q01970; Purified PLC-beta3, fluorogenic substrate, fluorescence; inhibition, % at 12.2 µM; actives 0.18% (n = 370,000); AID 720704;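 note: 0% = median of compound wells on plate and 100% = full blocker control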
ADAM10 inh: inhibits human ADAM10; inhibition, % at 7 µM; recombinant ADAM10, EDANS/DABCYL FRET peptide cleavage, 3 h; O14672; actives 0.62% (n = 370,000);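 active = inhibition above a per-campaign cutoff equal to the mean of compounds falling between control-based bounds plus 3 SD, cut at about 20% in these data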;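 note: 0% = DMSO wells while the 100% control is not disclosed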
KLK7 zymogen act: activators of human kallikrein-7 zymogen; P49862; purified proKLK7, EDANS-DABCYL substrate fluorescence; 100% is mature enzyme control, 0% vehicle; actives 0.9% (n = 370,000); activation, % at 7 µM;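 active = activation above the mean of all tested compounds plus 3 SD, computed per campaign excluding outliers beyond control limits, cut at about 13% in these data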
PLC-gamma1 inh: inhibitors of human phospholipase C gamma1. P19174. purified PLC-gamma1, fluorogenic substrate, fluorescence. inhibition, % at 12.2 µM. actives 0.84% (n = 370,000). AID 720700; in the data active = inhibition above about 9.5%
ADAM17 inh: inhibitors of human ADAM17. P78536. recombinant ADAM17, EDANS/DABCYL FRET peptide cleavage. inhibition, % at 6.95 µM. actives 0.83% (n = 370,000). AID 720648;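 active = inhibition above the mean of compounds lying between control limits plus 3 SD, set per campaign, cut at about 8.5% in these data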;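 note: 0% = DMSO-only wells as the low control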
ADAM10 ctr: counter-screen for ADAM17 exosite inhibitors: inhibitors of human ADAM10; shares compounds with ADAM17 inh; recombinant ADAM10, EDANS/DABCYL FRET peptide cleavage, 3 h; inhibition, % at 6.95 µM; actives 47% (n = 2,900); AID 743256;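 active = mean inhibition over the triplicate runs exceeds the activity threshold set in the earlier primary screen, cut at about 20% in these data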;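 note: 0% = DMSO wells and 100% = marimastat wells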
ADAM17 confirm: human ADAM17 inhibition, confirmation | shares compounds with ADAM17 inh | recombinant ADAM17, EDANS/DABCYL QFRET peptide cleavage | inhibition, % at 6.95 µM | actives 65% (n = 2,900) | AID 743257;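 active = mean inhibition across replicates above the hit cutoff set in the primary screen, cut at about 8.5% in these data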;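 note: 0% = DMSO wells and 100% = marimastat wells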
PLCg1 ctr: inhibits human PLC-gamma1 in PLC-beta3 counter-screen | shares compounds with PLC-gamma1 inh | purified PLC-gamma1, fluorogenic substrate, fluorescence | inhibition, % at 12.3 µM | actives 3.1% (n = 3,300); in the data active = inhibition above about 9.5%
PLCb3 confirm: human PLC-beta3 inhibition, confirmation | inhibition, % at 12.3 µM | purified PLC-beta3, fluorogenic substrate fluorescence | shares compounds with PLC-gamma1 inh | actives 1% (n = 3,300) | AID 743261
* = called active by the depositor. Shown are actives, neighbours in structure and some others; about 2.9% of the full set was active somewhere. Cut-off read from the data, not from the text of the source, unless noted: active = inhibition above about 11%; inactive = the rest.

How did COc1cc(OC)cc(OC(=O)C2CCN(C3=NS(=O)(=O)c4ccccc43)CC2)c1 do in these assays?
PLC-beta3 inh: 2.1; ADAM10 inh: 0.0; KLK7 zymogen act: 0.3; PLC-gamma1 inh: 1.2; ADAM17 inh: 0.6

Results for CC12CCC(C(=O)Nc3ccc(SC(F)F)cc3)(CC1=O)C2(C)C (stereo not drawn) ?
PLC-beta3 inh: 9.5; ADAM10 inh: 9.9; KLK7 zymogen act: -0.7; PLC-gamma1 inh: 9.8*; ADAM17 inh: 14.9*; ADAM10 ctr: -0.2; ADAM17 confirm: 3.7; PLCg1 ctr: -1.8; PLCb3 confirm: 0.7

What do the screens show for `Cc1ccc(C(C(=O)NCc2ccco2)N(CCc2ccccc2)C(=O)Cn2nnc3ccccc32)o1` (stereo not drawn)?
PLC-beta3 inh: 11.2*; ADAM10 inh: 6.6; KLK7 zymogen act: 0.3; PLC-gamma1 inh: 3.7; ADAM17 inh: 10.1*; ADAM10 ctr: 18.1; ADAM17 confirm: 10.4*; PLCg1 ctr: -3.7; PLCb3 confirm: -2.6

Results for COCCn1c(SCC(=O)Nc2ccccc2OC)nnc1-c1ccco1 ?
PLC-beta3 inh: 4.4; ADAM10 inh: 1.6; KLK7 zymogen act: -1.0; PLC-gamma1 inh: 6.4; ADAM17 inh: -0.2

What do the screens show for `CC1(Cc2ccc(F)cc2)C(=O)Nc2ccc(S(=O)(=O)NC3CCCCC3)cc21` (stereo not drawn)?
PLC-beta3 inh: 10.8*; ADAM10 inh: 5.0; KLK7 zymogen act: 0.0; PLC-gamma1 inh: 6.4; ADAM17 inh: 9.1*; ADAM10 ctr: -1.7; ADAM17 confirm: 4.4; PLCg1 ctr: -9.2; PLCb3 confirm: -2.5

How did CC(=O)N(C)c1ccc(N=Nc2ccc3ncccc3c2)cc1 do in these assays?
PLC-beta3 inh: 9.6; ADAM10 inh: 17.1; KLK7 zymogen act: 0.0; PLC-gamma1 inh: 11.9*; ADAM17 inh: 9.6*; ADAM10 ctr: 1.2; ADAM17 confirm: 4.8; PLCg1 ctr: 6.5; PLCb3 confirm: 6.2

How did COc1cccc(NC(=O)[C@H](C)NC(=O)N2CCn3c2nc2ccccc23)c1 do in these assays?
PLC-beta3 inh: -3.8; ADAM10 inh: 2.1; KLK7 zymogen act: 0.2; PLC-gamma1 inh: 0.6; ADAM17 inh: -4.5

Results for O=C(NNC(=O)c1csc(-c2ccccc2)n1)c1ccccc1 ?
PLC-beta3 inh: 11.0*; ADAM10 inh: 11.0; KLK7 zymogen act: 0.4; PLC-gamma1 inh: 4.3; ADAM17 inh: 8.8*; ADAM10 ctr: -10.1; ADAM17 confirm: -3.5; PLCg1 ctr: -10.2; PLCb3 confirm: -4.8

What do the screens show for `CN(Cc1ccccc1)C(=O)c1cccc(NC(=O)Cc2ccc(NC(=O)C3CCCN(C(=O)c4ccccc4)C3)cc2)c1` (stereo not drawn)?
PLC-beta3 inh: 5.2; ADAM10 inh: 9.6; KLK7 zymogen act: 0.9; PLC-gamma1 inh: 12.5*; ADAM17 inh: 10.7*; ADAM10 ctr: -7.1; ADAM17 confirm: -2.5; PLCg1 ctr: -3.4; PLCb3 confirm: -0.4

What do the screens show for `CC1CCN(C(=O)CSc2nnc3ccc(-c4cccnc4)nn23)CC1`?
PLC-beta3 inh: -124.1; ADAM10 inh: -24.0; KLK7 zymogen act: 3.2; PLC-gamma1 inh: -94.8; ADAM17 inh: -7.5

What do the screens show for `CCOC(=O)N1CCN(C(=O)c2ccc(N(Cc3ccc(C)cc3)S(C)(=O)=O)cc2)CC1`?
PLC-beta3 inh: 10.2; ADAM10 inh: 7.3; KLK7 zymogen act: -0.1; PLC-gamma1 inh: 11.7*; ADAM17 inh: 9.0*; ADAM10 ctr: -2.5; ADAM17 confirm: 0.3; PLCg1 ctr: -6.4; PLCb3 confirm: -6.4

Results for OCC[C@H]1C[C@@H](O)[C@H](O)[C@@]2(CCc3ccccc3O2)O1 ?
PLC-beta3 inh: 1.4; ADAM10 inh: 1.2; KLK7 zymogen act: 0.4; PLC-gamma1 inh: -1.2; ADAM17 inh: 0.5

Results for Fc1ccc2c(c1)c1n[nH]c(=S)nc1n2CCc1ccccc1 ?
PLC-beta3 inh: -8.9; ADAM10 inh: -0.2; KLK7 zymogen act: 1.4; PLC-gamma1 inh: -2.9; ADAM17 inh: -5.2

What do the screens show for `COc1ccc(C2C(C#N)=C(N)Nc3onc(C(C)(C)C)c32)c(OC)c1` (stereo not drawn)?
PLC-beta3 inh: 10.9*; ADAM10 inh: 7.6; KLK7 zymogen act: 6.0; PLC-gamma1 inh: 6.0; ADAM17 inh: 8.7*; ADAM10 ctr: 7.4; ADAM17 confirm: 6.6; PLCg1 ctr: -3.2; PLCb3 confirm: -0.8

What do the screens show for `Nc1n[nH]c(N)c1N=Nc1ccc(Cl)cc1`?
PLC-beta3 inh: 14.4*; ADAM10 inh: 16.6; KLK7 zymogen act: -0.1; PLC-gamma1 inh: 19.8*; ADAM17 inh: 10.5*; ADAM10 ctr: 2.1; ADAM17 confirm: 2.1; PLCg1 ctr: 6.0; PLCb3 confirm: 6.0

How did CCCc1cc(=O)oc2c(CNc3ccc(OCC)cc3)c(O)ccc12 do in these assays?
PLC-beta3 inh: inactive; ADAM10 inh: inactive; KLK7 zymogen act: -15.0; PLC-gamma1 inh: -427.7; ADAM17 inh: inactive

Results for O=C(NCc1n[nH]c(=S)n1-c1cccc(C(F)(F)F)c1)c1ccc(S(=O)(=O)N2CCCCC2)cc1 ?
PLC-beta3 inh: 2.5; ADAM10 inh: 14.5; KLK7 zymogen act: -0.3; PLC-gamma1 inh: 11.5*; ADAM17 inh: 12.8*; ADAM10 ctr: 9.3; ADAM17 confirm: 6.2; PLCg1 ctr: 1.3; PLCb3 confirm: -4.3

Results for COC(=O)[C@]12C[C@H](CC(=O)N3CCN(C(=O)c4ccco4)CC3)C(=O)N(Cc3ccc(Cl)cc3Cl)C1=C[C@H](COCc1ccccc1)O[C@@H]2C ?
PLC-beta3 inh: -0.7; ADAM10 inh: 16.5; KLK7 zymogen act: 0.6; PLC-gamma1 inh: 13.0*; ADAM17 inh: 12.6*; ADAM10 ctr: 17.6; ADAM17 confirm: 10.1*; PLCg1 ctr: -3.7; PLCb3 confirm: -2.2

What do the screens show for `Cc1onc(-c2ccc(Cl)cc2)c1-c1ccn(S(=O)(=O)c2ccccc2)n1`?
PLC-beta3 inh: 0.5; ADAM10 inh: 17.2; KLK7 zymogen act: 0.1; PLC-gamma1 inh: 10.2*; ADAM17 inh: 13.7*; ADAM10 ctr: 11.0; ADAM17 confirm: 10.3*; PLCg1 ctr: -3.1; PLCb3 confirm: -1.4

What do the screens show for `Cc1cccc(NC(=O)/C=C/c2ccc([N+](=O)[O-])s2)c1`?
PLC-beta3 inh: -55.4; ADAM10 inh: 2.0; KLK7 zymogen act: -0.2; PLC-gamma1 inh: -40.6; ADAM17 inh: 0.5

What do the screens show for `OC(CN1CCCCC1)Cn1c2ccc(Cl)cc2c2cc(Cl)ccc21` (stereo not drawn)?
PLC-beta3 inh: -4.6; ADAM10 inh: 4.8; KLK7 zymogen act: -0.1; PLC-gamma1 inh: 7.5; ADAM17 inh: 1.9

What do the screens show for `CCN(CC)CCN1C(=O)C(=O)/C(=C(/O)c2c(C)[nH]c(C(=O)OC)c2C)C1c1ccc(OC)cc1` (stereo not drawn)?
PLC-beta3 inh: 5.7; ADAM10 inh: 10.6; KLK7 zymogen act: -0.2; PLC-gamma1 inh: 4.1; ADAM17 inh: -1.0

From PubChem BioAssay
